Bioassay records as filed in PubChem BioAssay.
The entries come from a sample that favours hits as a whole.
ALOX12 inh – ALOX12 (human) lipoxygenase inhibition | P18054 | purified 12hLO, xylenol orange hydroperoxide absorbance | Potency, µM (doses to about 108 µM), inactives show top-dose activity change, negative = inhibition, hits mostly inhibitors | 580,000 compounds, 1.1% hits; note: potency is the fitted concentration of half-maximal effect
Target sequence (P18054 whole entry, looked up): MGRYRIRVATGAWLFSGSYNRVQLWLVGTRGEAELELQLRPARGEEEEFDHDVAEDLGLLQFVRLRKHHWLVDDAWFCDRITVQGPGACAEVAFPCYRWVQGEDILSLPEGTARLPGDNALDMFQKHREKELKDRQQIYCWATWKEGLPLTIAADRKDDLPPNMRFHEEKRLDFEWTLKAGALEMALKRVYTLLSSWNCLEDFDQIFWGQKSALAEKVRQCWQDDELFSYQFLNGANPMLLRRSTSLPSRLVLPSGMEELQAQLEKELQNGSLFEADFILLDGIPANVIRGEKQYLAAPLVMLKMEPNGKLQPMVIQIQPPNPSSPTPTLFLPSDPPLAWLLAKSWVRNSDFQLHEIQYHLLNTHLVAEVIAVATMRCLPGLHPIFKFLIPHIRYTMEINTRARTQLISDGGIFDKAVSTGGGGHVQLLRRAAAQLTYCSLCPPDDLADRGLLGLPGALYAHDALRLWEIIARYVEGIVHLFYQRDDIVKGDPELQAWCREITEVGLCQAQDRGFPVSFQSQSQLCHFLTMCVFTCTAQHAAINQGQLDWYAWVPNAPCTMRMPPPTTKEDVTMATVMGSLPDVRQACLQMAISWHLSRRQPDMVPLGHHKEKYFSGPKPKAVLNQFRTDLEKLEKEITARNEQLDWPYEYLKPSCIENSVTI
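Purified human 12hLO (150 nM final) in 25 mM Hepes, 0.01% Triton X-100, pH 7.0 was preincubated 15 min at room temperature with compound. Then 40 uM arachidonic acid was added, 30 min. Hydroperoxide was read by Fe-XO absorbance ratio 573/405 nm.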
HT1080-NT tox – kills 2HG-producing HT-1080-NT fibrosarcoma cells; HT-1080-NT fibrosarcoma viability, CellTiter-Glo ATP luminescence, 48 h; Potency, µM (titrated, usually from 46.1 µM), for the others: at the top dose activity, negative = less viability, actives largely listed as cytotoxic; 360,000 compounds, 1.6% hits;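 note: NT is the 2HG producing partner of a matched IDH1 knockdown line; potency is the fitted concentration of half-maximal effect; 0% = DMSO-treated cells and -100% = media-only wells without cells; nearly all actives have a fitted effect of over 55% in size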
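HT-1080-NT fibrosarcoma cells (2HG-overproducing), 750 cells/well in RPMI with 5% FBS, dosed after 2 h and incubated 48 h at 37C. CellTiter-Glo luminescence normalized to DMSO and no-cell wells; concentration-response curves fitted and classed.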
TDP1 cell noCPT – qHTS for Inhibitors of human tyrosyl-DNA phosphodiesterase 1 (TDP1): qHTS in cells in absence of CPT; DT40 Tdp1-/- hTDP1 cells, no CPT, ATP luminescence, 48 h; AID 686978, 2013; 420,000 compounds, 15% hits; Potency, µM (series often up to 46.2 µM), for inactives: at the highest dose activity change, negative = growth inhibition, actives largely listed as inhibitors; note: potency is the fitted concentration of half-maximal effect; nearly all actives have a fitted effect of over 55% in size
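Compound effects on proliferation are scored in DT40 Tdp1-/-;hTDP1 cells in the absence of CPT. ATP levels (CellTiter-Glo luminescence) are recorded after a ≥48 hr, 37 °C incubation.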
IL1B secr inh – inflammasome signaling inhibition, IL-1 beta readout. THP-1 LPS/ATP IL-1B secretion, AlphaLISA, 16 h; hits give low values. activity change, % at 57.5 µM. 360,000 compounds, 4.7% hits. AID 743279; in the data active = activity change below about -50%; inconclusive = mostly about -30% to -49%
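Secreted IL-1B measured by AlphaLISA bead assay after 16 h compound exposure of THP-1 cells; compounds (final up to 57.5 uM) added 1 h before LPS (250 ng/mL) and ATP (1.25 mM) stimulation; lower signal means less secretion.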
DT40 TDP1 CPT – growth inhibition of DT40 Tdp1-/-;hTDP1 cells with camptothecin (screen for TDP1 inhibitors) | chicken DT40 Tdp1-/-;hTDP1 cells + 20 nM CPT, ATP luminescence, 48 h | Potency, µM (series often up to 46.2 µM), without a hit: at the highest dose activity change, negative = growth inhibition, actives largely listed as inhibitors | 420,000 compounds, 12% hits | AID 686979; note: potency is the fitted concentration of half-maximal effect; nearly all actives have a fitted effect of over 55% in size
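Chicken DT40 Tdp1-/- cells stably complemented with human TDP1 were seeded at 400 cells/well in medium containing 20 nM camptothecin, exposed to pin-transferred compounds, and grown at 37 °C for at least 48 hr. Viability was read as ATP luminescence.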
HT1080 IDH1KD tx – toxicity to HT-1080 IDH1 knockdown cells (counter line); HT-1080 IDH1 knockdown viability, ATP luminescence, 48 h; Potency, µM (top dose mostly 46.1 µM), without a hit: at the top dose activity, negative = toxicity, hits mostly cytotoxic; 360,000 compounds, 2% hits; AID 686971;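 note: potency is the fitted concentration of half-maximal effect; 0% = DMSO wells and -100% = cell-free medium wells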
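In this qHTS, HT-1080 cells depleted of IDH1 are exposed for 48 h at 37 °C to compound titrations. Toxicity is scored from CellTiter-Glo luminescence, with DMSO as full viability and medium alone as none.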
The depositor's hits bear a star; ? = inconclusive; . = no result given; [ ] = remark or other dose. Unless noted, calls come from the whole dose curve; as a rule, active = well fitted curve in the direction sought with a large enough effect; inconclusive = small, poorly fitted or top-dose-only effect, or another doubt; inactive = no such curve, though single readings can be large; an effect the other way counts as inactive or inconclusive. Unless noted, % is set by controls: 0 for no effect and ±100 for the full control effect.

SMILES | ALOX12 inh | HT1080-NT tox | TDP1 cell noCPT | IL1B secr inh | DT40 TDP1 CPT | HT1080 IDH1KD tx
O=[N+]([O-])c1ccc(CSc2ncnc3ccccc23)cc1 | ? | -1.8% | ? | -72.9* | ? | -26.3%
N#Cc1nc(COc2ccccc2)oc1NCc1ccccc1Cl | -19.1% | . | . | . | . | .
Cc1ccsc1C1Nc2ccc3ncccc3c2C2=C1C(=O)CC(C)(C)C2 (stereo not drawn) | -23.1% | 10µM* | ? | 4.2 | 13µM* | ?
O=C(NCCc1ccccc1)C(=O)NCC1OCCN1S(=O)(=O)c1ccccc1 (stereo not drawn) | 12.0% | 2.4% | -23.8% | -9.1 | 4.6% | 0.9%
CN(C)CC(=O)N1Cc2ccccc2CC2(CCCN(CCc3ccccc3)C2)C1 (stereo not drawn) | 7.3%[6.33 µM] | . | . | . | . | .
Cc1ccc2sc(N(Cc3cccnc3)C(=O)CCS(=O)(=O)c3ccccc3)nc2c1C | ? | . | 6.51µM* | . | 5.8µM* | .
COc1ccc(C(=O)Nc2ccccc2-c2nnn(CC(=O)N3CCOCC3)n2)cc1 | -0.9% | 1.8% | ? | 0.0 | -27.1% | 1.2%
CNC(=O)c1cc(-c2ccc(O)c(F)c2)cc2c1OCCN2Cc1cccnc1 | 27.0%[176 µM] | . | . | . | . | .
CCCCC[C@H](C)N1C[C@@H](COCc2ccccc2)Oc2cc(N3CCC[C@H]3COC)ccc2S1(=O)=O | ? | -3.1% | 18.4µM* | 0.5 | ? | -14.8%
O=c1[nH]c(N2CCN(c3ccccc3)CC2)nc2c1CCCC2 | -5.5% | 2.7% | 23.1µM* | -15.0 | ? | 2.7%
COc1ccccc1CCC(=O)N1[C@@H]2CC[C@H]1CC(NC(=O)c1ccc(F)cc1)C2 (stereo partly drawn) | 51.1% | . | . | . | . | .
COc1ccc(C(C)=O)cc1Cn1c(C)c(C(=O)NCc2ccc(C(C)C)cc2)sc1=O | -0.5% | -22.1% | ? | 26.2 | ? | -20.5%
Cc1cc(NC(=O)CCCC(=O)Nc2ccc(F)cc2)no1 | 0.0% | 16.2% | -9.4% | 11.4 | -11.0% | 7.4%
CN(Cc1cccs1)C(=O)c1cc2ccccc2[nH]1 | 25.2% | . | . | . | . | .
CC(=C\C(=O)O)/C(=C/c1ccc(C)o1)C(=O)O | -19.3% | 0.3% | 20.6µM* | 3.1 | 14.6µM* | -16.8%
Cc1nc(-c2cccc(S(=O)(=O)N3CCC(C(=O)NCc4ccc5c(c4)OCO5)CC3)c2)no1 | 8.0% | . | . | . | . | .
Cc1ccc(C(=O)N2CCN(CCNC(=O)C(=O)NCc3ccc(Cl)cc3)CC2)cc1 | -10.2% | 28.6% | ? | 0.0 | 16.4µM* | 16.7%
CCC1CCCCN1S(=O)(=O)c1ccc(C(=O)Nc2sc3c(c2C(=O)NC)CCC3)cc1 (stereo not drawn) | -24.2% | . | 16.4µM* | . | 20.6µM* | .
CCOC(=O)C(CC)Sc1ccc2nnc(-c3ccc(F)cc3)n2n1 (stereo not drawn) | . | . | ? | . | 20µM* | .
COc1cc(OC)c(OC)cc1CN1CCOc2ccc(CN3CCN(C(C)=O)CC3)cc2C1 | 27.3% | . | 20.6µM* | . | -7.5%[9.04 µM] | .
CC1CCN(C(=O)C2CCCN(c3cnn(C)c(=O)c3)C2)CC1 (stereo not drawn) | 1.1% | . | . | . | . | .
CCCCn1cnc2c1c(=O)n(CC(O)COc1ccccc1)c(=O)n2CCC (stereo not drawn) | -2.1% | . | . | . | . | .
Cc1cnn(CCC(=O)NC2CCc3nnc(C)n3CC2)c1 (stereo not drawn) | 106.8% | . | . | . | . | .
Cc1ccc(-c2nc3s/c(=C\c4ccco4)c(=O)n3n2)cc1 | ? | -13.8% | -12.1% | 28.0 | -21.1% | 0.4%[9.24 µM]
CCc1cc2cc(C(=O)N3CCN(Cc4ccccc4)CC3)sc2s1 | 495.8% | 3.3% | ? | -84.7* | ? | 1.6%
NC(=O)C(c1ccccc1)(c1ccccc1)c1ccccc1 | -8.2% | . | . | . | . | .
CC12CCC(C(=O)N(CSC(=S)N/N=C\c3ccccc3Cl)C1=O)C2(C)C (stereo not drawn) | ? | -2.6% | ? | 6.0 | -11.3% | -2.4%
